{
  "source": "PubChem BioAssay (Tox21)",
  "note": "Active and inactive are the calls of the source. Calls follow the shape of the full dose curve.",
  "data": [
    {"biological_target": "Muscarinic acetylcholine receptor M1 (Homo sapiens) (UniProt P11229)", "sequence (P11229 whole entry, looked up)": "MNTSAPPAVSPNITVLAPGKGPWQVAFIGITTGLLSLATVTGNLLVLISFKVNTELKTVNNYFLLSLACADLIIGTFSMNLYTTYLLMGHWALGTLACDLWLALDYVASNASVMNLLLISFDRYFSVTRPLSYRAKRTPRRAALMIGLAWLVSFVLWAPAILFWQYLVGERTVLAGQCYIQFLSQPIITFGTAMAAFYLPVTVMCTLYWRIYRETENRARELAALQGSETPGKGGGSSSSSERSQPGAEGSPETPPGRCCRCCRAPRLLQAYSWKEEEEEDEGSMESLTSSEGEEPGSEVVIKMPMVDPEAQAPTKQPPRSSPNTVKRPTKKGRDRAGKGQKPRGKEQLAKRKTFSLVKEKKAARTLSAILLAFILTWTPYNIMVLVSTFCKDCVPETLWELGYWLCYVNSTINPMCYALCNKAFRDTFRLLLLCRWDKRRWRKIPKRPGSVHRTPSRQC", "test": "Cholinergic receptor muscarinic 1 (CHRM1) small molecule agonists, cell-based qHTS assay (AID 1963589); also: % is scaled to controls: 0 for no effect and ±100 for the full control effect; nearly all actives have a fitted effect of over 35% in size", "settings": "CHRM1-CHO cells, agonist mode, calcium flux fluorescence; series mostly up to 76.8 µM; activation: at the top concentration", "text": "National Center for Advancing Translational Sciences [NCATS]\nDivision of Preclinical Innovation [DPI]\nU.S. Environmental Protection Agency [EPA]\nNational Institutes of Environmental Health Sciences [NIEHS]\nNational Toxicology Program [NTP]\nU.S. Food and Drug Administration [FDA]\nThe CHRM1 is a muscarinic receptor. This receptor plays a crucial role in learning and memory processes and has long been identified as a promising therapeutic target for the improvement of cognitive decline in Alzheimer's disease (AD). The CHRM1-CHO cell line stably expressing human muscarinic acetylcholine receptor M1 (CHRM1) can be used for screening agonists and antagonists of interactions between CHRM1 and its ligands. The CHRM1-CHO Calcium Flux Assay is a homogeneous fluorescence-based assay for detecting the intracellular calcium level using FDSS kinetic plate reader system.\nCHRM1-CHO cells were dispensed at 1000 cells/3uL/well in 1536-well black-clear bottom plates using a Multidrop Dispenser. After the assay plates were incubated at a 37 C/5% CO2 incubator for 18 h, 3 uL of Dye Loading Buffer was transferred to the assay plate by a Flying Reagent Dispenser. The assay plates were incubated at 37 C for 1h. For agonist mode, 23 nL of compounds dissolved in DMSO, positive controls or DMSO only was transferred to the assay plate by a pin tool. […] Each test compound was measured at 15 concentrations in three independent runs.", "values": [
      {"compound": "CC(C)COCC(CN(Cc1ccccc1)c1ccccc1)N1CCCC1", "note": "(stereo not given)", "activation": "6.04% [at 35.3 µM] (inactive)"},
      {"compound": "Sc1nc(S)nc(S)n1", "activation": "-0.138% [at 35.3 µM] (inactive)"},
      {"compound": "CCCCN1C(=O)c2ccccc2C1=O", "activation": "-0.938% (inactive)"},
      {"compound": "CC(C)CCC(=O)CCC(C)C", "activation": "-0.0191% (inactive)"},
      {"compound": "CN(C)Cc1cc(C(C)(C)C)c(O)c(C(C)(C)C)c1", "activation": "-0.184% (inactive)"},
      {"compound": "CCN(CC)CC", "activation": "2.25% (inactive)"},
      {"compound": "CCCCOCCOCCOCc1cc2c(cc1CCC)OCO2", "Potency": "inactive"},
      {"compound": "COc1cc(NS(=O)(=O)c2ccc(N)cc2)nc(C)n1", "activation": "-0.116% [at 35.3 µM] (inactive)"},
      {"compound": "CCCCc1oc2ccc(NS(C)(=O)=O)cc2c1C(=O)c1ccc(OCCCN(CCCC)CCCC)cc1", "activation": "-0.0882% [at 35.3 µM] (inactive)"},
      {"compound": "CC(=O)OCC=C(C)C", "activation": "-0.221% [at 35.3 µM] (inactive)"},
      {"compound": "Cc1c(C)n(Cc2ccccc2)c2ccc(C(=O)OCCN(C)C)cc12", "activation": "1.64% [at 35.3 µM] (inactive)"},
      {"compound": "COCc1nnc(-c2ccc[n+]([O-])c2)n1-c1c(Cl)c(Cl)cc2[nH]c(=O)c(=O)[nH]c12", "activation": "-0.0452% (inactive)"},
      {"compound": "OC[C@H]1O[C@@H](OCCc2ccc(O)cc2)[C@H](O)[C@@H](O)[C@@H]1O", "activation": "0.608% [at 35.3 µM] (inactive)"},
      {"compound": "C=CC(=O)[O-].C=CC(=O)[O-].[Zn+2]", "activation": "2.32% (inactive)"},
      {"compound": "CC(=O)/C(C)=C/C1C(C)=CCCC1(C)C", "note": "(stereo not given)", "activation": "-0.465% (inactive)"},
      {"compound": "CCCCCC1Nc2cc(C(F)(F)F)c(S(N)(=O)=O)cc2S(=O)(=O)N1", "note": "(stereo not given)", "activation": "-0.476% [at 35.3 µM] (inactive)"},
      {"compound": "Cc1cccc(Br)c1", "activation": "-0.679% (inactive)"},
      {"compound": "CCCCC(CC)CNC(=O)CC(C)OC(=O)CCC(=O)O", "note": "(stereo not given)", "activation": "-0.472% [at 35.3 µM] (inactive)"},
      {"compound": "CCCC(=O)OCCC(C)CCC=C(C)C", "note": "(stereo not given)", "activation": "-0.757% (inactive)"},
      {"compound": "COC1CCC=CO1", "note": "(stereo not given)", "activation": "-0.151% (inactive)"},
      {"compound": "CC1(C)CC(O)CC(C)(C)N1[O]", "activation": "0.215% (inactive)"},
      {"compound": "CCC(C)(C)C1CCC(O)CC1", "note": "(stereo not given)", "activation": "-0.173% (inactive)"},
      {"compound": "O=C1c2ccccc2Cc2ccccc21", "activation": "-0.755% (inactive)"},
      {"compound": "CN1CCN(C(=O)C2CCCCC2)CC1", "activation": "-0.191% [at 35.3 µM] (inactive)"},
      {"compound": "Cc1c(N)c(=O)n(-c2ccccc2)n1C", "activation": "-0.223% [at 35.3 µM] (inactive)"},
      {"compound": "Cc1ccccc1N=Nc1ccc(N=Nc2c(O)ccc3ccccc23)c(C)c1", "activation": "0.0256% [at 35.3 µM] (inactive)"},
      {"compound": "COC(=O)C1=C(C)NC(C)=C(C(=O)OC(C)C)C1c1cccc2nonc12", "note": "(stereo not given)", "activation": "-0.515% [at 35.3 µM] (inactive)"},
      {"compound": "CCCCCCCCCCCCCCCCCC[N+](C)(C)C", "activation": "-0.145% (inactive)"},
      {"compound": "O=C(O)CCCCCCCCCCCBr", "activation": "-0.929% (inactive)"},
      {"compound": "CN1CC(=O)N2[C@H](c3ccc4c(c3)OCO4)c3[nH]c4ccccc4c3C[C@@H]2C1=O", "activation": "0.21% [at 35.3 µM] (inactive)"},
      {"compound": "COc1ccc(/C=C/C(=O)c2ccc(OC)cc2OC)cc1", "activation": "-0.588% [at 35.3 µM] (inactive)"},
      {"compound": "CC(C)COC(=O)/C=C/c1ccccc1", "activation": "0.3% (inactive)"},
      {"compound": "CCCCCCCCCCCCCBr", "activation": "-0.436% (inactive)"},
      {"compound": "CCc1c(C)cc(N)c(CC)c1N", "activation": "-1.28% (inactive)"},
      {"compound": "O=C(O)C(c1ccc(Cl)cc1)c1ccc(Cl)cc1", "activation": "0.357% (inactive)"},
      {"compound": "CCOCN(C(=O)CS(=O)(=O)O)c1c(C)cccc1CC", "activation": "0.475% (inactive)"},
      {"compound": "CC1=C(C=O)C(C)(C)CCC1", "activation": "0.009% (inactive)"},
      {"compound": "COc1ccc(C(=O)c2ccc(C)cc2)c(O)c1", "activation": "-0.0065% (inactive)"},
      {"compound": "COC(=O)CC(C)CCC=C(C)C", "note": "(stereo not given)", "activation": "0.255% (inactive)"},
      {"compound": "CCN(CC)C(=O)c1ccc(O)c(OC)c1", "activation": "-0.195% [at 35.3 µM] (inactive)"}
    ]}
  ]
}
